Screens (PubChem)
CHT allo act: CHT positive allosteric modulators, primary screen, cell-based, membrane potential dye, choline EC20 | High affinity choline transporter 1 (Homo sapiens), Q9GZV3 | CHT-expressing cells; stronger effect = higher value; LV-AA mutant CHT in HEK293 cells | B-score at 10 µM | actives 0.49% (n = 310,000);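 active = initial fluorescence not abnormally high and integrated response B-score, plate-corrected, over 3 SD above library mean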
Target sequence (Q9GZV3 whole entry, looked up): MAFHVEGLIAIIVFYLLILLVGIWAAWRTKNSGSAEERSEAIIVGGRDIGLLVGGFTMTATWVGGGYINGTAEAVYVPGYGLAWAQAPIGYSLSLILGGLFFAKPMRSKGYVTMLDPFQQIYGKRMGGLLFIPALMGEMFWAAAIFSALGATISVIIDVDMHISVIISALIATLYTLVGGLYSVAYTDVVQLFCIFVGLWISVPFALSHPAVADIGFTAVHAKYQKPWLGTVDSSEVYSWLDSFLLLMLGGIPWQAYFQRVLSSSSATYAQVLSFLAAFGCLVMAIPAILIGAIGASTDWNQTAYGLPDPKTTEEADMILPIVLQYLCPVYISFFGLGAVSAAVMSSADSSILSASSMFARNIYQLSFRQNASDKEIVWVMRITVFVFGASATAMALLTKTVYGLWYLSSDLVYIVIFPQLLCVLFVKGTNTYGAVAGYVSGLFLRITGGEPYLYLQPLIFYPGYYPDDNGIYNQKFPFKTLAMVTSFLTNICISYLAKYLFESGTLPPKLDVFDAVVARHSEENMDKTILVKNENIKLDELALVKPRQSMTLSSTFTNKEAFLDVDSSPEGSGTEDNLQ
CHT inh: inhibitors of human choline transporter CHT; High affinity choline transporter 1 (Homo sapiens), Q9GZV3; CHT-expressing cells, membrane potential dye, choline response; stronger effect = lower value; B-score at 10 µM; actives 0.86% (n = 310,000); AID 488975, 2010;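 active = B-score over 3 SD under the library average, and starting fluorescence ratio not unusually high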;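 also: choline stimulus applied at its EC90 after an EC20 pre-addition; B-score computed on integrated fluorescence ratio after choline addition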
AI-2 QS mod: Vibrio harveyi AI-2 quorum sensing modulators, primary screen, JMH597 strain, luminescence/OD600 ratio; actives 0.4% (n = 300,000); Vibrio harveyi JMH597 AI-2 luminescence/OD600 ratio, 9 h; stronger effect = lower value; strain lacks LuxN and CqsS sensors; 0 = neutral-control median; AID 2094, 2009; activity change, % at 7.5 µM; in the data active = activity change below about -75%, passing the limit was not always enough;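 also: luminescence divided by OD600 gain over 9 h not by final OD600 alone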
PREPL inhibitor: PREPL enzyme inhibitors, primary screen, biochemical, fluorescence polarization; AID 2751, 2010; recombinant PREPL, fluorescence polarization activity-based probe; Prolyl endopeptidase-like (Homo sapiens), Q4J6C6; inhibition, % at 5.96 µM; actives 0.68% (n = 320,000); in the data active = inhibition above about 43%;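 also: 0% = enzyme with DMSO and 100% = wells lacking enzyme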
ALR inh: inhibitors of human ALR sulfhydryl oxidase, primary screen, biochemical, H2O2 detection, HRP-luminol luminescence, single point. purified ALR, DTT oxidation. inhibition, % (no concentration beside the values). actives 3.8% (n = 290,000). FAD-linked sulfhydryl oxidase ALR (Homo sapiens), P55789;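 active = mean replicate inhibition above about 79%, with every replicate also reaching it, limit read from the data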
Starred values were filed as active, the others as inactive; i = inactive; nt = no result given. A selection: hits, their analogues and other compounds. The true share with any hit is near 5%.

SMILES	CHT allo act	CHT inh	AI-2 QS mod	PREPL inhibitor	ALR inh
O=C(N/N=C/c1ccc(O)cc1)c1ccncc1	i	i	16	0	99*
CCC(C)NC(=O)CSc1ccc(NC(C)=O)cc1 (stereo not given)	i	i	13	-4	-3
CCOc1cccc2cc(-c3csc(NC(=O)CCC(=O)N4CCC(C)CC4)n3)c(=O)oc12	i	i	-5	3	0
Cc1nc2c(C)cccc2cc1C(=O)N/N=C/c1cccc([N+](=O)[O-])c1	i	i	14	9	98*
CCn1c(-c2ccc(Cl)cc2)n[nH]c1=S	i	i	12	4	98*
CCCCNc1c(NC(C)=O)c(=O)oc2ccccc12	i	i	3	8	nt
CCc1ccc(NC(=O)C(C)Sc2nc(-c3ccco3)c(C#N)c(=O)[nH]2)cc1 (stereo not given)	i	i	9	-3	98*
Cc1ccc(S(=O)(=O)Nc2ccc(C(=O)Nc3cc(C)on3)cc2)cc1	i	i	-3	2	55
CCOC(=O)Cn1nnnc1CN1CCN(c2ccc(OC)cc2)CC1	i	i	15	6	92*
COC(=O)C1=C(O)/C(=C\c2ccc(O)c(OC)c2)N=C1C	i	i	7	1	99*
COc1ccc(C(=O)CC(=O)Nc2ccc([N+](=O)[O-])cc2)cc1	i	i	-90*	-5	3
O=c1c2oc3ccccc3c2[nH]c(=S)n1-c1ccccc1	i	i	11	-5	92*
Cc1ccccc1CNC(=O)c1ccc(CSCc2ccccc2)cc1	i	i	15	4	0
O=C(O)CNC(=O)c1ccc(Oc2c(F)c(F)c(Oc3ccc(C(=O)NCC(=O)O)cc3)c(F)c2F)cc1	i	i	21	-2	-7
C#CCOCCOCCOCCNc1nc(N2CCN(C(=O)CCCCCCCCCCNC(=O)[C@@H](CCC(=O)O)n3cc(CCCCCN)nn3)CC2)nc(N2CCN(C(=O)CCCCCCCCCCNC(=O)[C@H](CO)n3cc(CCCSC)nn3)CC2)n1	i	i	nt	19	-3
Cc1ccc(CCNC(=O)C2CCCN(S(=O)(=O)N3CC(C)CC(C)C3)C2)cc1 (stereo not given)	i	i	15	14	-1
Cc1ccc(S(=O)(=O)N2CCC(C(=O)N/N=C/c3cccn3C)CC2)cc1	nt	nt	nt	-4	-6
Cc1ccc(N(CCC#N)C(=O)CSc2ccc3c(c2)OCCO3)cc1	i	i	30	-25	99*
S=c1nc(-c2ccccc2)c(-c2ccccc2)n[nH]1	i	i	-2	-4	86*
Cc1cccc(CSC2=NCCN2C(=O)c2ccc(Br)o2)c1	i	i	42	-2	95*
CCN1CCN(c2cc(C)c3cc(NC(=O)c4cccc(OC)c4)ccc3n2)CC1	i	i	8	18	-6
Cc1ccc(-n2c(N)cc(=O)nc2SCC(=O)N2CCN(c3ccccc3)CC2)cc1	i	i	14	25	97*
Cc1ccc(S(=O)(=O)N(CC(=O)Nc2ccccc2C(=O)O)c2cccc(Cl)c2C)cc1	i	i	7	-7	97*
O=S(=O)(/N=C(/Sc1ccccc1)c1ccccc1)c1ccccc1	i	i	66	-4	98*
O=C(COC(=O)c1ccccc1)Nc1cc(S(=O)(=O)N2CCCCCC2)ccc1Cl	nt	nt	nt	20	nt
SMILES	CHT allo act	CHT inh	AI-2 QS mod	PREPL inhibitor	ALR inh
CC(C)NC(=O)COC(=O)c1ccccc1CSC1=NCCS1	i	i	32	0	0
O=S(=O)(c1ccc(F)cc1)N1CCN(C(=S)NC2CC2)CC1	nt	nt	nt	2	-5
COc1cc(/C=N/NC(=O)c2cc(C3CC3)[nH]n2)ccc1O	i	i	26	11	99*
O=C1CC(Nc2ccc(N3CCOCC3)cc2)C(=O)N1Cc1ccccc1 (stereo not given)	i	i	-7	25	98*
CCc1ccc(NC(=O)CSc2nnc(CNC(=O)c3ccc(OC)cc3)o2)cc1	i	i	14	-9	-70
Cc1ccc(C(CNC(=O)c2ccco2)N2CCN(C)CC2)cc1 (stereo not given)	i	i	24	5	-16
CCN1CCC(N2CCN(c3ccc(F)cc3)CC2)CC1	i	i	0	9	97*
CCOC(=O)c1ccccc1NC(=O)COC(=O)CCCOc1ccccc1	i	i	15	14	-1
COc1ccc(CC(=O)Nc2c3c(nn2C(C)(C)C)CS(=O)(=O)C3)cc1	i	i	13	8	-5
O=c1cc(-c2ccccc2Cl)oc2c([N+](=O)[O-])c(O)cc(O)c12	i	-13*	20	-8	57
COc1ccc(/C=C2\CCCc3c2nc2ccccc2c3C(=O)O)cc1OC	i	i	-5	3	-22
COc1ccc(NC(=O)CSc2nnc(CC(=O)Nc3ccc(F)cc3)n2C)cc1	i	i	19	1	-2
CC(=O)Oc1c(C)cc(Cl)cc1C(=O)Nc1ccc([N+](=O)[O-])cc1Cl	i	i	39	-1	0
CC1(C)CC(=O)C=C(NCc2ccc(C(=O)O)cc2)C1	i	i	16	-10	-3
O=C(Nc1ccccn1)c1nc(-c2ccccc2)n(-c2ccccc2)n1	i	i	22	-6	-3
Cc1cnc(C(=O)N2CCCC(C(=O)c3cccc(OC(C)C)c3)C2)cn1 (stereo not given)	i	i	23	11	-13
COc1cccc(CNC(=O)CCC2CCCN(C(=O)CCn3cncn3)C2)c1 (stereo not given)	i	i	20	-2	nt
O=C(NNC(=S)NC(=O)c1ccccc1[N+](=O)[O-])c1ccccc1	i	i	45	0	12
O=C(CSCc1ccccc1)N1CCN(c2ccccc2)CC1	i	i	0	-25	98*
Cc1ccc(-c2nc(CSCC(=O)N3CCN(c4ccccn4)CC3)c(C)o2)cc1	i	i	-10	-12	99*
Cc1cc(C)c2nc(N3C(=O)C(O)=C(C(=O)c4ccco4)C3c3ccc(O)cc3)sc2c1 (stereo not given)	nt	nt	nt	33	99*
O=C(COc1ccc(S(=O)(=O)N2CCOCC2)cc1)Nc1cccc([N+](=O)[O-])c1	i	i	1	18	-8
COC(=O)c1cc(OC)c(OC)cc1NC(=S)N1CCN(c2ccccc2)CC1	i	i	11	47*	10
Oc1ccc(Cl)cc1CNc1ccc(Br)cn1	i	i	-55	-23	-3
